Laboratory results as given in the OligoGym collection.

molecular target: ZFHX4; experiment: pooled miR-30 sensor sort-seq; sequence = guide strand; conditions: shRNA
Note: reference of the scale not given here.

| Sequence | sensor-assay potency score (higher = more potent) |
| --- | --- |
| ATCGCTAACACAACCATCGAAT | -0.685 |
| TAGAGCTACTATCACTTCCTAC | -0.103 |
| TAACATTTCACATTCTTGCATG | -0.369 |
| TTGCTCTCTGACATCTTGCTAG | -0.546 |
| TTGATCTTGCAGTGTGTCGGGG | 0.234 |
| TTGAAGTTCAGCTTCACTCAGT | 0.0714 |
| TTTGTTGCTGAGGACGTCCTGA | -0.337 |
| TTGCTTGTTCGAATGTACCGTT | 0.0955 |
| TTTGTCATCGCAGACCTCCGTG | -0.26 |
| TTTGTTACCAATACTATCGGTG | -0.044 |
| TTCTTCTGTACCTTCTGCCTGT | 0.382 |
| TTTATTTCTCTGTCGTTCCTTA | 0.274 |

molecular target: ZFP62; experiment: as above; conditions: shRNA

| Sequence | sensor-assay potency score (higher = more potent) |
| --- | --- |
| TAGAGCGTGAGATATAGGCTTT | -0.26 |
| TAATTTCTTAACAGCATTGGTT | -0.651 |
| TATGTAATTTCTTAACAGCATT | -1.56 |
